Compound activity from PubChem.
Rows were chosen to be rich in hits. Some 2.2% of all compounds tested hit in one or more screens of this group.
TLR4 MyD88 comp: inhibitors of TLR4-MyD88 association in cells, primary screen, cell-based, HeLa CL3-4, BLA complementation, FRET ratio. Toll-like receptor 4 (Homo sapiens) + Myeloid differentiation primary response protein …. HeLa CL3-4 TLR4/MyD88 BLA complementation. inhibition, % at 8.4 µM. 0.18% of 200,000 active; in the data active = inhibition above about 25%
ANO1 block: TMEM16A chloride channel inhibitors, primary screen, cell-based, HTS; Anoctamin-1 (Mus musculus), Q8BHY3; HEK293 TMEM16A/YFP iodide influx fluorescence, ionomycin; normalized B-score (activity score, 25-100; higher = stronger inhibition) at 10 µM; 1.2% of 310,000 active; AID 588511, 2011;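 active = ratio plate-corrected score three or more library SD toward inhibition, starting fluorescence score within five deviations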;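 also: score derived from kinetic fluorescence span divided by baseline fluorescence per well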
ANO1 activ: TMEM16A chloride channel activators or potentiators, primary screen, cell-based, HTS; HEK293 TMEM16A/YFP-H148Q/I152L, iodide quench fluorescence; active compounds read low; B-score at 10 µM; 0.3% of 340,000 active;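 active = fluorescence-ratio B-score plate-corrected deviation score at least 3 library SD below zero, with starting fluorescence score within 5 deviations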;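 also: channel opened by trigger with iodide after compound preincubation; score built on the fluorescence ratio of max minus min over baseline; more negative score means more quench and so TMEM16A activation or potentiation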
GRK2 aptamer HTS: compounds blocking aptamer binding on GRK2 – biochemical, human GRK2, bead flow cytometry, HTS, primary screen; Beta-adrenergic receptor kinase 1 (Homo sapiens), P25098; FAM-aptamer displacement from GRK2; inhibition of aptamer binding, % at 10 µM; 0.59% of 330,000 active; AID 488847, 2010;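 active = inhibition of aptamer binding above 40%, roughly 3 SD of noise, on plates passing a quality check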;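 also: median bead fluorescence of bound FAM aptamer so fluorescent compounds give negative values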
TLR9-MyD88 block: inhibitors of TLR9-MyD88 association in cells, primary screen, cell-based, CHO, BLA complementation, fluorescence | CCF4 FRET ratio | inhibition, % at 4.98 µM | 0.21% of 340,000 active | AID 504734, 2011;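 active = inhibition above the mean over all tested compounds plus 3 SD, cut at about 21% in these data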
NOD2-RIPK2 inh: NOD2-RIPK2 binding disruptors in cells, primary screen, fluorescence, CHO cells, BLA complementation. Receptor-interacting serine/threonine-protein kinase 2 (Homo sapiens), O43353. CCF4 ratio. inhibition, % at 4.98 µM. 0.38% of 360,000 active. AID 624267, 2012; in the data active = inhibition above about 21%
GRK2 CP1: GRK2 aptamer-displacing inhibitors, retest, confirmation, biochemical, cherry pick 1, bead flow cytometry | bead-bound GRK2, FAM-aptamer displacement | aptamer displacement, % at 10 µM | shares compounds with GRK2 aptamer HTS | 4% of 2,000 active | AID 504451, 2011;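 active = aptamer displacement above 40%, near three times the noise of non-fluorescent compounds, on plates passing quality checks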;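 also: negative values mostly reflect intrinsic compound fluorescence rather than true enhancement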
Aptamer quench: fluorescent aptamer quenching in GRK2 counter-screen dose response; AID 504521; 110 tested, under 10 active; Fluorescent RNA aptamer beads, flow cytometry; active compounds read high; shares compounds with GRK2 aptamer HTS; fluorescence change (kMESF span), kMESF (test concentration not listed);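 active = compounds whose bead fluorescence drops by more than 37 kMESF across the dose range, marking them as dye quenchers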
Aptamer quench SP: quenches fluorescent RNA aptamer, GRK2 hit artifact | fluorescence response (% of DMSO), % at 10 µM | 2,000 tested, under 10 active | Carboxyfluorescein RNA aptamer on beads, flow cytometry quenching; active compounds read low | AID 504580 | shares compounds with GRK2 aptamer HTS;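 active = compounds that quench the bead-bound fluorescent RNA probe, cutting fluorescence to under half of the solvent control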;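 also: counterscreen run without GRK2 so only probe quenching by compound is measured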
GRK2 CP2: GRK2 aptamer-displacing inhibitors, hit retest, confirmation, biochemical, cherry pick 2, bead flow cytometry; bead-bound GRK2, FAM-aptamer displacement; shares compounds with GRK2 aptamer HTS; inhibition of aptamer binding, % at 10 µM; 360 tested, under 10 active;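 active = inhibition of aptamer binding above 40%, about triple the noise seen with nonglowing compounds, on plates passing quality control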;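 also: negative values mostly come from compounds that fluoresce themselves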
FAM quench CP2: aptamer fluorescence quenching in GRK2 counter-screen. shares compounds with GRK2 aptamer HTS. carboxyfluorescein RNA aptamer beads, flow cytometry quenching; active compounds read low. 360 tested, under 10 active. fluorescence response vs DMSO, % at 10 µM. AID 588494;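 active = response vs DMSO under 50%, meaning signal dropped by over half, treated as fluorescence quencher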;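 also: labelled aptamer on streptavidin beads without GRK2 as a quench counter-screen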
Numbers stand for hits; . = inactive; / = not tested or not shown.

SMILES	TLR4 MyD88 comp	ANO1 block	ANO1 activ	GRK2 aptamer HTS	TLR9-MyD88 block	NOD2-RIPK2 inh	GRK2 CP1	Aptamer quench SP	others
CCOC(=O)N(C)c1c(CC)nc2c(OCc3ccccc3)cccn12	/	/	/	/	/	.	/	/
Nc1nn(-c2ccccc2)c2ccc([N+](=O)[O-])cc12	/	.	.	75	.	.	.	.
CC1=C(C(=O)N2CCOCC2)CC(CC(=O)NC2CCCCC2)C(=O)N1Cc1ccccc1 (stereo unspecified)	/	/	/	/	.	.	/	/
CN1C(=O)CSc2ccc(NC(=O)NCc3ccccc3)cc21	.	.	.	.	.	.	/	/
COc1ccccc1C1c2[nH]c3ccccc3c2C[C@H]2C(=O)N(C3CCN(Cc4ccccc4)CC3)CC(=O)N12 (stereo partly specified)	/	.	.	.	.	.	.	.
O=c1c(N=Nc2ccc(O)cc2)c(-c2ccccc2)[nH]n1-c1ccc([N+](=O)[O-])cc1	.	.	.	.	.	.	/	/
COc1ccc(OCCNS(=O)(=O)c2ccc3oc4ccccc4c3c2)cc1	.	.	.	.	.	.	/	/
NC(=O)c1ccsc1NC(=O)CS(=O)(=O)c1ccc(F)cc1	/	.	.	.	.	.	/	/	GRK2 CP2=.;FAM quench CP2=.
COc1ccc2cc(C(=O)Nc3ccc(Cl)cc3)sc(=O)c2c1OC	.	.	.	.	.	.	/	/
O=C1C2CCCN2C(=O)N1CCCCN1CCN(c2cccc(Cl)c2)CC1 (stereo unspecified)	.	.	.	100	.	.	/	/	GRK2 CP2=.;FAM quench CP2=.
CC1CCN(c2nc(CN3CCCCC3)nc3scc(-c4ccccc4)c23)CC1	.	.	.	.	.	.	.	.
O=S(=O)(O)c1cc(O)c2c(O)c(N=Nc3cc(Cl)ccc3O)c(S(=O)(=O)O)cc2c1	/	.	.	99	.	.	70	.	Aptamer quench=.
Cc1cc(C)c(C(=O)c2ccccc2C(=O)O)c(C)c1	/	/	/	/	/	.	/	/
CCc1nc(N)nc(N)c1-c1ccc(N(C)Cc2ccccc2)c([N+](=O)[O-])c1	/	/	.	/	.	.	/	/
Cn1c(=O)[nH]c(=O)c2c1nc(SCC(=O)O)n2CCOc1ccccc1	/	.	.	.	.	.	.	.
CCc1nc2ccc(C(=O)NCC3CCCCC3)cn2c1N(C)Cc1nccs1	/	/	/	/	/	.	/	/
O=C(CCc1n[nH]c(=O)[nH]c1=O)N/N=C/c1ccco1	.	.	.	44	.	.	.	.
Cc1cc(F)ccc1-c1cc(C(=O)Nc2ccccc2)[nH]n1	/	/	/	/	/	.	/	/
CCOC(=O)/C=C1\SCC(=O)N1CC(=O)NCc1ccc(OC)c(OC)c1	.	.	.	95.0	.	.	.	.
CCc1ccc(C(O)c2ncc(-c3cccc4ccccc34)[nH]2)cc1 (stereo unspecified)	/	/	/	/	/	.	/	/
CC1(c2ccccc2)CC(C)(C)N2C(=O)Cc3cccc1c32 (stereo unspecified)	.	.	.	50	.	.	.	.
O=C(Nc1ccncc1)c1cccc2ccccc12	/	.	.	49	.	.	.	.
O=C(O)/C=C/C(=O)Nc1ccc(-c2ccccc2)cc1	.	.	.	.	.	.	/	/
COC(=O)[C@]12CCCCC=C1N(CCc1ccc(OC)c(OC)c1)C(=O)[C@H](CC(=O)NCCc1ccccc1OC)C2	/	/	/	/	/	.	/	/
CC(C)N1C(=O)c2ccccc2C1C(=O)NCCc1ccccc1 (stereo unspecified)	/	.	.	.	.	.	.	.
SMILES	TLR4 MyD88 comp	ANO1 block	ANO1 activ	GRK2 aptamer HTS	TLR9-MyD88 block	NOD2-RIPK2 inh	GRK2 CP1	Aptamer quench SP	others
COc1ccc(NS(=O)(=O)c2ccc(Br)cc2)cn1	/	.	.	.	.	.	/	/
N#C/C(=C\c1c(N2CCC(C(N)=O)CC2)nc2ccccn2c1=O)S(=O)(=O)c1ccc(Cl)cc1	/	.	.	41.0	.	.	.	.
COc1ccc(C=C2SC(=O)NC2=O)cc1OC	/	/	.	/	.	.	/	/
Nc1ncnc2c1cnn2C1CCCCC1	/	.	.	.	.	.	/	/
O=C(c1cccs1)N1CCN(Cc2nc3ccccc3c(=O)[nH]2)CC1	.	.	.	.	.	.	/	/	GRK2 CP2=.;FAM quench CP2=.
COc1cccc(C2=NO[C@@H]3C(=O)N(c4ccc5c(c4)OCCO5)C(=O)[C@H]23)c1OC	.	.	.	.	.	.	/	/	GRK2 CP2=.;FAM quench CP2=.
Cc1cc(S(=O)(=O)Nc2ccc(C(=O)NCc3cccnc3)cc2)ccc1F	/	.	.	.	.	.	/	/
N/C(=N\OC(=O)c1cc(Cl)ccc1Cl)c1ccccn1	.	.	.	100	.	.	.	.
O=C(c1cccc(F)c1)N1CCN(c2cccc(C(F)(F)F)c2)CC1	.	.	.	60	.	.	.	.
CC(C)CNC(=O)C1C(=O)Nc2ccccc2C(=O)N1C(C)(C)C (stereo unspecified)	/	/	/	/	/	.	/	/
Cc1ccc2cc(CN(C(=O)c3ccco3)c3ccccc3C)c(=O)[nH]c2c1	.	.	.	76	.	.	.	.
COc1ccc(/C=C2\CCn3c2nc2cc(C(=O)O)ccc2c3=O)cc1	/	.	.	41	.	.	/	/	GRK2 CP2=.;FAM quench CP2=.
COc1ccc(C(=O)N/C(=C\c2cn(C)c3ccccc23)C(=O)N2CCOCC2)cc1OC	/	.	.	57	.	.	.	.
CSC1=NC=C(C#N)C2=NC(c3ccc(Cl)cc3)NN12 (stereo unspecified)	/	/	/	/	/	.	/	/
Cc1cccc(NC(=O)CCC(=O)N/N=C/c2ccc(O)cc2O)c1	/	.	.	56	.	.	.	.
